Reference: PubChem BioAssay
Inconclusive results are not listed. Calls of active or inactive are those of the source.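 How the source made its calls, unless noted: active means normalized viability below 100% at a tested concentration; inactive means the rest.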

Assays:
[1] = growth inhibition of DIPG cells – cell-based, MIPE4.0 library, CellTiter-Glo luminescence, qHTS (AID 1347066; cut-off not given, nearly all actives have AC50 up to about 30 µM;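 further: cells exposed to compound for 48 hours before readout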); conditions: SU-DIPG-VI viability, CellTiter-Glo ATP luminescence
[2] = growth inhibition of DIPG cells – cell-based, MIPE5.0 library, qHTS (AID 1347068; cut-off not given, nearly all actives have IC50 up to about 30 µM); conditions: SU-DIPG-XXV viability
[3] = viability loss with induced miR-34 in A549 – imaging, A549 dox-inducible miR-34, nuclei and caspase counts, primary screen (AID 1347080;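 active means compounds whose cell count with miR-34 switched on is under 0.7 times the count with it off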); conditions: A549 miR-34 inducible, Hoechst nuclei count, 48 h
[4] = compounds altering HSF1 focus formation in cells – imaging, Selleck Cancer Library (AID 1347162; in the data active means plate-normalised HSF1 focus index below about 0.46); conditions: human cells, HSF1 nuclear foci imaging, at 10 µM; SSMD: measured here: HSF1 foci SSMD mean; cell count: measured here: cell number; plate-normalised HSF1 focus index: stronger effect = lower value
[5] = MELAS cybrid and Rieske KO viability enhancers – cell-based, MELAS cybrids, Rieske KO mouse fibroblasts, CellTiter-Glo, primary screen (AID 1508586;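 active means mean z-score across replicates of 1.96 or higher in either the MELAS or the Rieske mutant cell line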;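 further: z relative to plate mean and SD of compound and empty wells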); conditions: low glucose
[6] = drug combination growth inhibition, ovarian cancer – cell-based, oncology-focused library, rucaparib conditional, profiling panel (AID 1508598); conditions: patient-derived ovarian cancer cells, CellTiter-Glo viability, 144 h, stronger effect = lower value
[7] = JHH-DIPG-1 glioma cell viability, MIPE5.0 library, CellTiter-Glo luminescence, qHTS (AID 1347067; cut-off not given, nearly all actives have AC50 up to about 26 µM;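 further: cells exposed to compound for 48 hours before readout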); conditions: JHH-DIPG-1 glioma viability, CellTiter-Glo ATP luminescence
[8] = viability loss in pontine glioma line – cell-based, SU-DIPG-XIII, MIPE5.0, CellTiter-Glo, qHTS, dose response (AID 1347064; cut-off not given, nearly all actives have AC50 up to about 23 µM); conditions: CellTiter-Glo ATP luminescence
[9] = viability loss in pontine glioma line – cell-based, SU-DIPG-XXV, MIPE5.0, CellTiter-Glo, qHTS, dose response (AID 1347065; cut-off not given, nearly all actives have AC50 up to about 26 µM;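 further: cells exposed to compound for 48 hours before ATP readout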); conditions: CellTiter-Glo ATP luminescence
[10] = viability loss in pontine glioma line – cell-based, SU-DIPG-IV, MIPE4.0, CellTiter-Glo, qHTS, dose response (AID 1347063; cut-off not given, nearly all actives have AC50 up to about 30 µM;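 further: compound exposure lasted 48 hours before the viability readout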); conditions: CellTiter-Glo ATP luminescence
[11] = stronger effect = lower value, cell number ratio, induced over uninduced
[12] = measured here: relative caspase fold change +Dox/-Dox
[13] = measured here: total cells with miR-34 induction, stronger effect = lower value
[14] = measured here: total cells without miR-34 induction
[15] = MELAS cybrid survival, CellTiter-Glo 48 h, stronger effect = higher value
[16] = Rieske KO mouse fibroblast survival, CellTiter-Glo 72 h
[17] = at 0.000305 µM, OCI-C5x cells, with rucaparib 10 µM, 100% = cells with rucaparib alone
[18] = at 0.000305 µM, OCI-C5x cells, without rucaparib
[19] = at 0.000305 µM, OCI-P5x cells, with rucaparib 20 µM, 100% = cells with rucaparib alone
[20] = at 0.000305 µM, OCI-P5x cells, without rucaparib
[21] = at 0.00122 µM, OCI-C5x cells, with rucaparib 10 µM, 100% = cells with rucaparib alone
[22] = at 0.00122 µM, OCI-C5x cells, without rucaparib
[23] = at 0.00122 µM, OCI-P5x cells, with rucaparib 20 µM, 100% = cells with rucaparib alone
[24] = at 0.00122 µM, OCI-P5x cells, without rucaparib
[25] = at 0.00488 µM, OCI-C5x cells, with rucaparib 10 µM, 100% = cells with rucaparib alone
[26] = at 0.00488 µM, OCI-C5x cells, without rucaparib
[27] = at 0.00488 µM, OCI-P5x cells, with rucaparib 20 µM, 100% = cells with rucaparib alone
[28] = at 0.00488 µM, OCI-P5x cells, without rucaparib
[29] = at 0.0195 µM, OCI-C5x cells, with rucaparib 10 µM, 100% = cells with rucaparib alone
[30] = at 0.0195 µM, OCI-C5x cells, without rucaparib
[31] = at 0.0195 µM, OCI-P5x cells, with rucaparib 20 µM, 100% = cells with rucaparib alone
[32] = at 0.0195 µM, OCI-P5x cells, without rucaparib
[33] = at 0.0781 µM, OCI-C5x cells, with rucaparib 10 µM, 100% = cells with rucaparib alone
[34] = at 0.0781 µM, OCI-C5x cells, without rucaparib
[35] = at 0.0781 µM, OCI-P5x cells, with rucaparib 20 µM, 100% = cells with rucaparib alone
[36] = at 0.0781 µM, OCI-P5x cells, without rucaparib
[37] = at 0.313 µM, OCI-C5x cells, with rucaparib 10 µM, 100% = cells with rucaparib alone
[38] = at 0.313 µM, OCI-C5x cells, without rucaparib
[39] = at 0.313 µM, OCI-P5x cells, with rucaparib 20 µM, 100% = cells with rucaparib alone
[40] = at 0.313 µM, OCI-P5x cells, without rucaparib
[41] = at 1.25 µM, OCI-C5x cells, with rucaparib 10 µM, 100% = cells with rucaparib alone
[42] = at 1.25 µM, OCI-C5x cells, without rucaparib
[43] = at 1.25 µM, OCI-P5x cells, with rucaparib 20 µM, 100% = cells with rucaparib alone
[44] = at 1.25 µM, OCI-P5x cells, without rucaparib
[45] = at 5 µM, OCI-C5x cells, with rucaparib 10 µM, 100% = cells with rucaparib alone
[46] = at 5 µM, OCI-C5x cells, without rucaparib
[47] = at 5 µM, OCI-P5x cells, with rucaparib 20 µM, 100% = cells with rucaparib alone
[48] = at 5 µM, OCI-P5x cells, without rucaparib

## Cn1cc(C2=C(c3cn(C4CCN(Cc5ccccn5)CC4)c4ccccc34)C(=O)NC2=O)c2ccccc21
[1]
  outcome: inactive
[2]
  outcome: inactive
[3]; [11]
  fold change: 0.96 (inactive)
[3]; [12]
  fold change: 1.18
[3]; [13]
  cell count: 6030
[3]; [14]
  cell count: 6280
[4]
  SSMD: 0.559
  cell count: 6710
  plate-normalised HSF1 focus index: 1.03 (inactive)
[5]; [15]
  z-score: -0.204 (inactive)
[5]; [16]
  z-score: -2.05
[6]; [17]
  viability: 118% (inactive)
[6]; [18]
  viability: 151% (inactive)
[6]; [19]
  viability: 108% (inactive)
[6]; [20]
  viability: 115% (inactive)
[6]; [21]
  viability: 136% (inactive)
[6]; [22]
  viability: 148% (inactive)
[6]; [23]
  viability: 113% (inactive)
[6]; [24]
  viability: 105% (inactive)
[6]; [25]
  viability: 127% (inactive)
[6]; [26]
  viability: 136% (inactive)
[6]; [27]
  viability: 109% (inactive)
[6]; [28]
  viability: 105% (inactive)
[6]; [29]
  viability: 138% (inactive)
[6]; [30]
  viability: 144% (inactive)
[6]; [31]
  viability: 106% (inactive)
[6]; [32]
  viability: 98.4% (active)
[6]; [33]
  viability: 127% (inactive)
[6]; [34]
  viability: 149% (inactive)
[6]; [35]
  viability: 119% (inactive)
[6]; [36]
  viability: 105% (inactive)
[6]; [37]
  viability: 136% (inactive)
[6]; [38]
  viability: 146% (inactive)
[6]; [39]
  viability: 111% (inactive)
[6]; [40]
  viability: 93.7% (active)
[6]; [41]
  viability: 149% (inactive)
[6]; [42]
  viability: 156% (inactive)
[6]; [43]
  viability: 113% (inactive)
[6]; [44]
  viability: 92.6% (active)
[6]; [45]
  viability: 159% (inactive)
[6]; [46]
  viability: 140% (inactive)
[6]; [47]
  viability: 102% (inactive)
[6]; [48]
  viability: 99.4% (active)

## c1cc2ccc(N3CCNCC3)cc2cn1
[3]; [11]
  fold change: 0.985 (inactive)
[3]; [12]
  fold change: 0.763
[3]; [13]
  cell count: 5520
[3]; [14]
  cell count: 5610

## CC(C)[C@]1(O)[C@@H](OC(=O)c2ccc[nH]2)[C@@]2(O)[C@@]3(C)C[C@]4(O)O[C@@]5([C@H](O)[C@@H](C)CC[C@]35O)[C@@]2(O)C41C
[3]; stronger effect = lower value
  fold change: 0.925 (inactive)
[3]; [12]
  fold change: 1.12
[3]; [13]
  cell count: 5510
[3]; [14]
  cell count: 5960

## Cc1sc2c(c1C)C(c1ccc(Cl)cc1)=N[C@@H](CC(N)=O)c1nnc(C)n1-2
[7]
  outcome: inactive
[2]
  outcome: inactive
[6]; [17]
  viability: 106% (inactive)
[6]; [18]
  viability: 111% (inactive)
[6]; [19]
  viability: 89.8% (active)
[6]; [20]
  viability: 93.2% (active)
[6]; [21]
  viability: 111% (inactive)
[6]; [22]
  viability: 124% (inactive)
[6]; [23]
  viability: 100% (inactive)
[6]; [24]
  viability: 96.7% (active)
[6]; [25]
  viability: 99.7% (active)
[6]; [26]
  viability: 94.7% (active)
[6]; [27]
  viability: 97.5% (active)
[6]; [28]
  viability: 97.3% (active)
[6]; [29]
  viability: 64.4% (active)
[6]; [30]
  viability: 66.5% (active)
[6]; [31]
  viability: 82.4% (active)
[6]; [32]
  viability: 90% (active)
[6]; [33]
  viability: 38.4% (active)
[6]; [34]
  viability: 48.1% (active)
[6]; [35]
  viability: 54.9% (active)
[6]; [36]
  viability: 77.6% (active)
[6]; [37]
  viability: 20.3% (active)
[6]; [38]
  viability: 29.5% (active)
[6]; [39]
  viability: 31.5% (active)
[6]; [40]
  viability: 66.2% (active)
[6]; [41]
  viability: 16.4% (active)
[6]; [42]
  viability: 26.3% (active)
[6]; [43]
  viability: 24% (active)
[6]; [44]
  viability: 64.7% (active)
[6]; [45]
  viability: 14.7% (active)
[6]; [46]
  viability: 20.8% (active)
[6]; [47]
  viability: 19% (active)
[6]; [48]
  viability: 56.3% (active)

## C[N+]1(C)[C@@H]2CC(OC(=O)C(CO)c3ccccc3)C[C@H]1[C@@H]1O[C@@H]12 (some centres not stated)
[3]; stronger effect = lower value
  fold change: 0.929 (inactive)
[3]; [12]
  fold change: 1.43
[3]; [13]
  cell count: 8500
[3]; [14]
  cell count: 9160

## OOCCC/C=C/c1ccccc1
[3]; [11]
  fold change: 0.959 (inactive)
[3]; [12]
  fold change: 0.789
[3]; [13]
  cell count: 5730
[3]; [14]
  cell count: 5970

## Cn1c2cccc(=O)c-2nc2ccccc21
[3]; [11]
  fold change: 1.03 (inactive)
[3]; [12]
  fold change: 0.698
[3]; [13]
  cell count: 3390
[3]; [14]
  cell count: 3310

## CC(C)(NC(=O)O[C@@H]1CN2CCC1CC2)c1csc(-c2ccc(F)cc2)n1
[8]
  outcome: inactive
[9]
  outcome: inactive
[7]
  outcome: inactive
[2]
  outcome: inactive

## CC(=O)N1N=C(c2ccc(N)cc2)c2cc3c(cc2C[C@H]1C)OCO3
[8]
  outcome: inactive
[9]
  outcome: inactive
[7]
  outcome: inactive
[2]
  outcome: inactive

## CCNC(=O)CC1N=C(c2ccc(Cl)cc2)c2cc(OC)ccc2-n2c(C)nnc21 (configuration not stated)
[10]
  AC50: 16.6 µM (active)
[8]
  outcome: inactive
[9]
  outcome: inactive
[7]
  outcome: inactive
[2]
  outcome: inactive
[3]; [11]
  fold change: 0.886 (inactive)
[3]; [12]
  fold change: 0.522
[3]; [13]
  cell count: 5810
[3]; [14]
  cell count: 6550
[5]; [15]
  z-score: 0.755 (inactive)
[5]; [16]
  z-score: -2.99

## C=C(C)[C@@H]1CCC(C)=C[C@H]1C1=C(O)C(=O)C(CCCCC)=CC1=O
[3]; [11]
  fold change: 1.08 (inactive)
[3]; [12]
  fold change: 0.935
[3]; [13]
  cell count: 5410
[3]; [14]
  cell count: 5000

## O[C@H]1[C@H]2[C@H](O)CCCN2C[C@H]1O
[3]; stronger effect = lower value
  fold change: 0.852 (inactive)
[3]; [12]
  fold change: 1.17
[3]; [13]
  cell count: 5340
[3]; [14]
  cell count: 6260

## c1cc(N2CCNCC2)c2cnccc2c1
[3]; [11]
  fold change: 0.965 (inactive)
[3]; [12]
  fold change: 0.639
[3]; [13]
  cell count: 5540
[3]; [14]
  cell count: 5740

## CCCCCCCCCCCCCCCCSP(=O)([O-])OCC[N+](C)(C)C
[3]; [11]
  fold change: 0.933 (inactive)
[3]; [12]
  fold change: 0.479
[3]; [13]
  cell count: 5080
[3]; [14]
  cell count: 5450

## Cc1sc2c(c1C)C(c1ccc(Cl)cc1)=NC(CC(N)=O)c1nnc(C)n1-2 (configuration not stated)
[7]
  outcome: inactive
[2]
  outcome: inactive
[3]; [11]
  fold change: 0.978 (inactive)
[3]; [12]
  fold change: 0.427
[3]; [13]
  cell count: 5420
[3]; [14]
  cell count: 5540
[5]; [15]
  z-score: 0.425 (inactive)
[5]; [16]
  z-score: -3.88

## C[C@H](Nc1ncnc2nc[nH]c12)c1nc2ccc(F)cc2c(=O)n1-c1ccccc1
[9]
  AC50: 14.8 µM (active)
[2]
  outcome: inactive
